# The supplement of paper PMC4466236
# Over roughly 33,000 sequences, “E-score (dimensionless, -0.5 to 0.5)” has its median near -0.058; the highest 2% begin near 0.35. Only a selection was taken, and the highest values are over-represented in it overall.
# System: MvaT
# Assay: PBM 8-mer E-score (mean of HK and ME arrays) (E-score (dimensionless, -0.5 to 0.5)); higher = stronger relative binding preference
# Method in brief: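 Reported values are rank-based E-scores, taken as the mean of two universal arrays and parsed with a custom script. Each 8-mer score falls between -0.5 and 0.5. The arrays, ME and HK, were double-stranded 60-mers with a constant 25-mer primer region and a variable 35-mer region covering all 8-mers. They were probed, by an earlier protocol, with full-length P. aeruginosa MvaT carrying an N-terminal glutathione S-transferase fusion.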
row,Sequence,PBM 8-mer E-score
1,ACTATACA,0.241
2,AACATAAT,0.371
3,AGCGTTCC,-0.129
4,TCCTCAGA,-0.142
5,GTGTATAA,0.202
6,ATTTAACG,0.255
7,GGGTAACC,-0.246
8,AAGAGACT,-0.04
9,ACATAACG,0.183
10,GAATCGCC,-0.206
11,CTATATGA,0.124
12,AACTTCAA,0.345
13,ATAATAAA,0.451
14,AACAAATA,0.369
15,AGACTAGA,0.16
16,ATTTAAAG,0.354
17,CTTATTCA,0.194
18,AGTGCCGG,-0.0286
19,AGTTGCAT,0.182
20,GCGATAGC,-0.262
21,CATTAATC,0.341
22,GAATAAAA,0.354
23,CATTACGA,0.0396
24,CATTGTGG,-0.0595
25,GTGTTATA,0.32

row,Sequence,PBM 8-mer E-score
1,ACTACGAG,0.0492
2,ATAACATA,0.359
3,ATATAAGG,0.31
4,CATATCAA,0.174
5,GTTTAAGA,0.246
6,ACCCAATC,-0.0955
7,AAATAGGA,-0.0215
8,AAGTTTTA,0.318
9,GCGTGAAC,-0.168
10,AATACAAG,0.208
11,AACCTTTA,0.192
12,AAGATAAT,0.287
13,TATTAACA,0.437
14,GCAACGAC,-0.141
15,TATTAGGA,0.247
16,GCGACTCC,-0.217
17,AAAGTAAT,0.373
18,GAATATCC,0.0901
19,GTTTTTTA,0.248
20,GATAAAAA,0.273
21,GGCGGTTA,-0.177
22,ATAGAGAG,0.188
23,AATATATG,0.446
24,ACTATTAT,0.425
25,AATTATTA,0.438

row,Sequence,PBM 8-mer E-score
1,GTAACTTA,0.37
2,AAACATAG,0.216
3,ATGCGGTA,-0.111
4,ATATGTAC,0.368
5,AAAAGTTC,0.277
6,ATTAGCCC,0.0535
7,ATTTAGAA,0.321
8,TAGTATAA,0.384
9,CTATAAGA,0.188
10,ATATAGTC,0.361
11,ATCTTGCC,0.0286
12,AATAATTA,0.463
13,CTAAAATC,0.148
14,AGTATACC,0.234
15,ATCGTCAC,-0.196
16,TGTTAAAA,0.25
17,CAATAAAA,0.286
18,CCCTTTCC,-0.188
19,TATAATAA,0.477
20,AGAAACGG,-0.0989
21,GCGGAGGA,-0.291
22,AAAAAATA,0.331
23,AGTGCTAC,-0.0841
24,ATCTACTG,0.0718
25,AGACGCGA,0.0502

row,Sequence,PBM 8-mer E-score
1,GTAAGTAA,0.207
2,AAGTACTA,0.257
3,CTAACTTA,0.379
4,ATAAATTC,0.309
5,GTACATTA,0.308
6,ACCTATAA,0.208
7,AGATAATA,0.366
8,CTGTCCAC,-0.113
9,CACGCTCG,-0.168
10,ATATTTCA,0.329
11,CTTGCAAG,0.114
12,ACATTATG,0.249
13,GTTTAAAC,0.406
14,AGGCCGAG,-0.0711
15,CTAATGAA,0.132
16,CCTCAAAC,-0.125
17,CGTATAAA,0.209
18,CAATAACA,0.283
19,TATATTCA,0.373
20,CTTATTAC,0.367
21,AAATAAGC,0.275
22,CATCCAAA,0.0181
23,AGGTATGA,0.12
24,ATATTAAC,0.434
25,TACACATA,0.242

row,Sequence,PBM 8-mer E-score
1,AAATATGT,0.348
2,AGGAATTA,0.226
3,ATAATTTA,0.416
4,GATACCGA,0.0372
5,ATTATTAG,0.411
6,CTAAATAG,0.102
7,GTCTTCGA,-0.0711
8,AGATCTCC,-0.204
9,CGTCCAGA,-0.16
10,CCACCTCG,-0.129
11,CACTTTAA,0.274
12,TACGAGGA,-0.05
13,GAGATCGC,-0.123
14,GCTGCTAA,-0.101
15,CGAGCTTC,-0.313
16,CAATAATA,0.418
17,ATACCAAG,-0.0486
18,CTTATACA,0.229
19,AGTTCTGA,0.144
20,GACATTAA,0.222
21,AACTATAG,0.236
22,GTATTAAA,0.313
23,GATAATCC,0.175
24,AATATAGG,0.288
25,CTGTAATC,0.0848

row,Sequence,PBM 8-mer E-score
1,AAATAAAC,0.334
2,AGTCGACG,-0.209
3,CGAATTAA,0.308
4,ACAATTTA,0.353
5,AATAAAAC,0.341
6,CATACTAG,0.203
7,AAAATTAG,0.162
8,CGATTAAA,0.218
9,CTGATAAC,0.136
10,TAATTATA,0.462
11,ACTTAATA,0.4
12,AAAGTATA,0.41
13,TATTAAGA,0.366
14,GATAAACA,0.278
15,GGTATGAC,-0.144
16,AATTAAAA,0.373
17,CTATAAAA,0.171
18,AGTAGAGA,0.0385
19,GGGCCCTA,-0.218
20,ACAACAAC,0.216
21,ATATTCTA,0.348
22,CCCGCGTA,-0.177
23,GTAATTAC,0.393
24,CTAATAAG,0.213
25,GATATAAA,0.344

row,Sequence,PBM 8-mer E-score
1,CAAATATC,0.233
2,ACATACAT,0.275
3,TGTAAAAA,0.208
4,CAACCATA,0.0988
5,CTGTGTGC,0.0347
6,CTATTTGA,0.229
7,CTACTATA,0.292
8,AATAATGC,0.384
9,CATATTTC,0.26
10,CCCTGTTA,-0.0586
11,GTCTGAGA,-0.139
12,ATCTAGCA,0.152
13,TATAACGA,0.374
14,AGCTGGGG,-0.186
15,CAGGCCGG,-0.188
16,TAAAGTTA,0.315
17,GAGATTAC,0.135
18,CAATATGG,0.156
19,GAAAATAC,0.134
20,GTAATTTA,0.388
21,AAATGTAA,0.373
22,ACAAATTG,0.137
23,AGGCTGAT,-0.0817
24,CGTAAGAC,-0.107
25,GTAATAAC,0.297

row,Sequence,PBM 8-mer E-score
1,ACTATTAA,0.411
2,CATAATAG,0.318
3,CAGTAATA,0.273
4,ATGGCACA,-0.0727
5,AAAATCAA,0.18
6,GCCATCGC,-0.219
7,AGTATAGG,0.0335
8,GTAAAAAA,0.137
9,TAGTTAAA,0.273
10,GTATGTTA,0.288
11,ACAGGGCT,-0.196
12,AGGGATGC,-0.182
13,TCGATCCA,-0.213
14,AATTATCG,0.336
15,ATATAACA,0.423
16,ATACATAT,0.394
17,CCTGGCAG,-0.209
18,AACATGTA,0.347
19,ACTAGGCT,-0.105
20,AAGTGCGT,-0.0188
21,AGCACGGA,-0.111
22,GTAATCTA,0.151
23,CGTATATC,0.143
24,TAACCTTA,0.0355
25,CCATAAGG,-0.19

row,Sequence,PBM 8-mer E-score
1,GTGTTACA,0.244
2,CTATATCC,0.123
3,CCACGGTC,-0.022
4,AACAGTGT,0.123
5,TCTATAAA,0.103
6,GGCTCACC,-0.247
7,GGTCGTTA,-0.0413
8,AGTAATAT,0.418
9,ATAAGTAC,0.305
10,ATATAAAG,0.382
11,TACCAAGA,-0.0377
12,CCGTTATA,0.308
13,AAATTAAC,0.27
14,GAAACTTA,0.235
15,GCTATACA,0.135
16,GATACTAA,0.213
17,GCCGAACC,-0.115
18,TACTTTAA,0.422
19,CGGGTTCC,-0.15
20,AATATGAC,0.183
21,ATATTGTC,0.346
22,AACGCCAG,-0.15
23,GGTTATAC,0.0501
24,AGAATATG,0.277
25,AGGCCTAT,-0.235

row,Sequence,PBM 8-mer E-score
1,ATCATATG,0.241
2,CTATTTAC,0.318
3,CGTAATAC,0.208
4,GCGTCAGA,-0.131
5,TATTCGGA,-0.000615
6,AGACCATA,0.00218
7,ATTATATG,0.416
8,AAAGTAGG,0.0451
9,ATATAATC,0.415
10,CTAATCAG,-0.0597
11,GCTCAAAC,0.0144
12,TAATTACA,0.384
13,CGTTTTGC,0.0694
14,CGCCCCTC,-0.202
15,AATTAAGG,0.37
16,CATATAGC,0.0736
17,AGAATTTC,0.122
18,TAATAAGA,0.375
19,CTTTTGTC,0.0941
20,AGGAACCT,-0.139
21,CATTATAA,0.389
22,ACACCGGC,-0.133
23,ACTATATG,0.306
24,TCTAGAAA,0.0814
25,CTGGCAAC,0.0118

row,Sequence,PBM 8-mer E-score
1,GATTGTAA,0.109
2,GCATATAC,0.311
3,CATTATCA,0.169
4,CGCGTCCC,-0.132
5,ACATTATA,0.396
6,GAGATATA,0.303
7,CAAAGTAG,0.0209
8,ACAAAATG,0.0821
9,CGAATAAA,0.254
10,CACGCATC,-0.154
11,CATTTTAA,0.176
12,ATGTAATA,0.317
13,CGCTTTAA,0.0497
14,GCAATAGA,0.127
15,GACGTTGC,-0.0956
16,TAAATTAA,0.437
17,CAGCCCTG,-0.254
18,CTGAGCAA,-0.0891
19,ACTTTTAG,0.112
20,CAACTTTA,0.297
21,AACTACGG,0.0587
22,CGATAGTC,-0.0515
23,ACACATAA,0.273
24,CCTTACCG,-0.129
25,AATTAAGA,0.277

row,Sequence,PBM 8-mer E-score
1,CCGGTAAA,0.0751
2,AAGTAGGT,0.0927
3,GCATTTTA,0.177
4,AATTTAGA,0.183
5,AATGTAAC,0.267
6,GATTACAA,0.188
7,ACTTATAC,0.326
8,CATATAGG,0.151
9,TAACATTA,0.374
10,GTTTAATA,0.407
11,AAAAATAT,0.377
12,ACTTCTGC,0.0207
13,CGAGTATA,0.195
14,CATTTACA,0.339
15,ACAATTAA,0.347
16,TCAAGTGA,-0.00408
17,AATAACCC,0.226
18,ATGTATTA,0.399
19,CGTTATTA,0.364
20,AATACACG,0.159
21,CACTATTC,0.0563
22,CAACAATA,0.289
23,CACTGCTC,-0.18
24,AACATTAT,0.34
25,AGGCATCG,-0.134

row,Sequence,PBM 8-mer E-score
1,GTTGCATA,0.0505
2,GTTAATAA,0.377
3,ACATAAAA,0.23
4,CTCTATTC,-0.0516
5,ATTAATTC,0.415
6,GATTTAAC,0.245
7,ATTATGTA,0.377
8,ATTTATCA,0.301
9,AATAATCT,0.314
10,CAAAGGTA,-0.113
11,GAGTTATC,0.0914
12,AACCTGCT,-0.0689
13,CAACATTA,0.293
14,AAAAGTTT,0.352
15,GTAGTTAA,0.283
16,GATATACC,0.178
17,CCGAAACA,0.00391
18,AGCAAAAA,0.0929
19,AAAACTGT,0.0621
20,AATTATTC,0.352
21,CTTTAGAC,0.0841
22,ATAAAGGA,0.0948
23,ATTTATAC,0.383
24,AAAACCTT,0.103
25,ACTACTTC,0.117

row,Sequence,PBM 8-mer E-score
1,ATAATGCG,0.271
2,TGTGCCAA,-0.0753
3,ATATACGC,0.291
4,AGGCTTAG,-0.104
5,TTATACAA,0.359
6,ATTATACC,0.337
7,GGGATATA,0.218
8,CCAATATA,0.367
9,ATAAAATG,0.249
10,AATGTAAG,0.293
11,ACTATTCT,0.208
12,ATGTATTC,0.152
13,ATTGCGCA,0.111
14,AAAAGTAA,0.28
15,AATAAATG,0.33
16,CTGCTGTC,-0.222
17,GATTATGA,0.0705
18,AATAGAGA,0.217
19,AACTCGGT,-0.0107
20,AATTATAC,0.342
21,GGACTCCC,-0.283
22,AGATATTG,0.191
23,CCCGGGCG,-0.302
24,CACGTGCA,-0.0519
25,CTGATTAA,0.278
